Pf_Dd2_growth – blocks growth of Plasmodium falciparum Dd2 parasites | activity change, % at 10 µM | P. falciparum Dd2 growth, SYBR Green, 72 h; active compounds read low | AID 1159554 | 2.3% of 94,000 active; in the data active means activity change below about -80%; inconclusive means no clear call, values can overlap the other calls
C_diff_HTS – blocks growth of Clostridium difficile | Clostridium difficile clinical isolate growth, OD600, 24 h; active compounds read low | growth activity, negative = inhibition, % at 16 µg/mL (by protocol) | 0.25% of 86,000 active | AID 1259249;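 active means mean growth activity at or below -80% and every replicate also at or below -80%; inconclusive means mean at or below -80% but some replicate above -80%; inactive means mean growth activity above -80%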
T_cruzi_growth-1 – blocks T. cruzi growth in NIH3T3 culture | 5.9% of 77,000 active | T. cruzi beta-gal in NIH3T3, GalScreen luminescence, 90 h | inhibition, % at 8.34 µM;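 active means mean inhibition above about 93%, with at least 55% of replicates each passing it, limit read from the data, passing the limit was not always enough; inconclusive means only one of those two conditions holds; inactive means neither condition holds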
T_cruzi_growth-2 – blocks T. cruzi growth in NIH3T3 host cells; shares compounds with T_cruzi_growth-1; T. cruzi beta-gal in NIH3T3, GalScreen luminescence, 90 h; inhibition, % at 8.35 µM; 72% of 5,600 active;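 active means mean replicate inhibition above about 95% and at least 55% of replicates individually reaching it, limit read from the data; inconclusive means only one of the two criteria is met; inactive means neither criterion is met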
T_cruzi_growth-3 – blocks T. cruzi growth in NIH3T3 host cells | shares compounds with T_cruzi_growth-1 | T. cruzi beta-gal in NIH3T3, GalScreen luminescence, 90 h | inhibition, % at 2.09 µM | 21% of 5,600 active;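 active means mean inhibition above about 95%, with at least 55% of replicates also reaching it, limit read from the data; inconclusive means meets just one of the two conditions; inactive means meets neither condition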
3T3_cytotox – kills mouse NIH/3T3 fibroblasts; shares compounds with T_cruzi_growth-1; NIH/3T3 viability, CellTiter-Glo ATP luminescence, 90 h; cytotoxicity (signal decrease), % at 8.35 µM; 14% of 5,600 active;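 active means mean signal decrease across replicates above about 35% based on untreated-well scatter, with enough replicates individually passing, limit read from the data; inconclusive means no rule stated though some were filed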
NIH3T3_tox_2 – cytotoxicity in mouse NIH/3T3 fibroblasts; AID 651744; NIH/3T3 viability, CellTiter-Glo ATP luminescence, 90 h; 56% of 5,600 active; shares compounds with T_cruzi_growth-1; inhibition, % at 24.9 µM;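 active means mean loss of cell viability signal at or above a set limit, and enough replicates individually reaching it; inconclusive means meets only the mean limit or only the replicate share; inactive means meets neither condition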
A number is an active result; . = inactive; ? = inconclusive; / = not tested or not shown. Shown are actives, neighbours in structure and some others; about 6.7% of the full set was active somewhere.

SMILES Pf_Dd2_growth C_diff_HTS T_cruzi_growth-1 T_cruzi_growth-2 T_cruzi_growth-3 3T3_cytotox NIH3T3_tox_2
COc1cccc(-c2ccc3n(c2=O)C[C@H]2[C@H](CO)[C@@H](C(=O)N(C)C)N(C(=O)C4CC4)[C@@H]32)c1 / . . / / / /
C[C@@H]1CN([C@@H](C)CO)S(=O)(=O)c2ccc(-c3ccc(F)cc3)cc2O[C@H]1CN(C)C(=O)Nc1ccc(F)cc1 . / ? . . . 56
O=C(C1CC1)N1C[C@@H]2[C@H](c3ccccc31)[C@H](CO)N2S(=O)(=O)c1ccccc1 . . . / / / /
COc1ccc2c3c([nH]c2c1)[C@H](CO)N(Cc1cc(F)ccc1F)CC31CCN(C)CC1 . / / / / / /
CC(C)(O)C#Cc1ccc([C@H]2[C@@H](CO)N3CCCCN(C(=O)c4ccc(F)cc4)C[C@H]23)cc1 . . 112 . . . .
C[C@@H]1CN([C@H](C)CO)C(=O)c2cc(NC(=O)CCCN(C)C)ccc2O[C@@H](C)CCCCO[C@H]1CN(C)S(=O)(=O)c1ccccc1 . . . / / / /
C[C@@H]1CCCCO[C@@H](CN(C)C(=O)Nc2ccc(F)cc2)[C@H](C)CN([C@H](C)CO)C(=O)c2cc(NS(=O)(=O)c3ccc(F)cc3)ccc2O1 . . . / / / /
C[C@H](CO)N1C[C@H](C)[C@@H](CN(C)Cc2ccc(C(F)(F)F)cc2)Oc2ccc(NC(=O)C3CCCCC3)cc2CC1=O . . . / / / /

Screens deposited in PubChem by Broad Institute.
